# DAGLB inh – diacylglycerol lipase beta (human) inhibition. Q8NCG7. HEK293T DAGLB membrane lysate, EnzChek fluorogenic substrate. inhibition, % at 5.17 µM. hit rate 0.059% among 340,000; in the data active = inhibition above about 34%;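 note: 0% = enzyme with vehicle and 100% = wells lacking enzyme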
# Myeloid diff MLP – promotes myeloid progenitor differentiation; calls only at 10 µM; AID 624256; ER-HoxA9 myeloid progenitors, lysozyme-GFP differentiation, flow cytometry; hit rate 1% among 360,000;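 active = normalized GFP-positive differentiation at or above the plate's own cutoff, the solvent-only control mean plus 3 SD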;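 note: cells exposed to compound for four days before flow analysis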
# Rtt109 Vps75 – inhibitors of Candida albicans Rtt109/Vps75 histone acetyltransferase. Q5AAJ8. purified Rtt109/Vps75, ThioGlo CoA-SH fluorescence, 4 h. inhibition, % at 34.9 µM. hit rate 0.16% among 330,000. AID 540336;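 active = inhibition of at least 50% in every replicate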
# Target sequence (Q5AAJ8 whole entry, looked up): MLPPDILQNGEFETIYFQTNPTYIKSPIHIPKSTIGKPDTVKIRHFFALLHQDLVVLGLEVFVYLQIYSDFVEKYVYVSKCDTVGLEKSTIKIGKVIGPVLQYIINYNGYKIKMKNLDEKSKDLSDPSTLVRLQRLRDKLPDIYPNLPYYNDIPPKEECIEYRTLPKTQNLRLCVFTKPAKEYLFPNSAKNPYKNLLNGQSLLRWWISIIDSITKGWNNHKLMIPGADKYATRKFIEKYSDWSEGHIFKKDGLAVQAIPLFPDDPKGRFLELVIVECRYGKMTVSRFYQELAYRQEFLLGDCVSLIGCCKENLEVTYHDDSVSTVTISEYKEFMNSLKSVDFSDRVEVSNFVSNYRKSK
# sPLA2-III inh – Inhibits HGIII-sPLA2 liposome hydrolysis, primary screen | Q9NZ20 | inhibition, % at 12.2 µM | hit rate 0.56% among 370,000 | QFRET BODIPY PC-A2 liposome hydrolysis, fluorescence;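 active = inhibition above mean plus 3 SD of compounds lying within the high and low control bounds, cut at about 19% in these data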;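 note: 0% = median of test compound wells and 100% = no enzyme DMSO wells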
# H9c2 protect – myocardial damage modulation in H9c2 cells. H9c2 cardiomyocytes, H2O2 injury protection, ATPLite, 2 h. protection from H2O2 cell death, % at 20 µM. hit rate 0.63% among 360,000. AID 588492;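 active = compounds giving at least 50% protection of heart cells from peroxide-induced death in the single-dose screen, raw or plate-pattern-corrected value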;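 note: 0% = DMSO wells with peroxide and 100% = DMSO wells without peroxide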
# ABHD5-PLIN5 inh – blocks binding of human ABHD5 to perilipin-5; Q00G26+Q8WTS1; Split G. princeps luciferase complementation, luminescence, 4 h; inhibition, % at 4 µM; hit rate 0.78% among 360,000; AID 602281;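 active = inhibition above the mean inhibition across every tested compound plus 3 SD, cut at about 22% in these data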;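 note: 0% = DMSO only wells and the 100% control is not disclosed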
# Myeloid diff – promotes myeloid progenitor differentiation. shares compounds with Myeloid diff MLP. ER-HoxA9 myeloid progenitors, GFP/Mac1 double-positive flow. calls only. hit rate 2% among 2,300;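 active = share of green or green-and-red cells above 9 and 9% in run 1 or 4 and 3% in run 2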
# GFP autofluor – flagged as fluorescent in myeloid differentiation counter-screen | shares compounds with Myeloid diff MLP | ER-HoxA9 myeloid progenitors, no estrogen, GFP autofluorescence flow cytometry; vehicle wells 0%, positive control 100% | fluorescence response, % (no concentration beside the values) | hit rate 7.4% among 2,300 | AID 651707;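 active = over 5% cells positive for green fluorescent reporter, or over 2% positive for both it and APC stain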;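 note: range taken on the double positive population between DMSO and positive control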
# Numbers without * were called inactive; i = inactive; nt = no result given; + = active, no number. In the library only some 2.9% were active in any assay of this set; here they are far more common.
SMILES,DAGLB inh,Myeloid diff MLP,Rtt109 Vps75,sPLA2-III inh,H9c2 protect,ABHD5-PLIN5 inh,Myeloid diff,GFP autofluor
COc1ccc(N2CCN(C(=O)c3ccc(NS(=O)(=O)c4cccc(F)c4)cc3)CC2)cc1,6,i,-3,-41,-5,-2,i,1
COc1ccc(C(=O)C[n+]2cccc3cc(C)ccc32)cc1,3,i,8,2,-6,0,i,42*
CNC(=O)c1c(NC(=O)c2ccco2)sc2c1CCC2,-2,i,4,5,4,1,nt,nt
COc1ccc(NC(=O)C2CCN(C(=O)c3ccco3)CC2)c(OC)c1,-3,i,5,5,-2,6,nt,nt
Cc1ccc(C(=O)CSc2nnc(-c3cccnc3)n2N)cc1,0,i,38,1,6,3,i,0
CC1(C)N=C(N)NC(Nc2ccc(Br)cc2)=N1,-1,+,4,1,4,-2,i,1
COCCN(C(=O)COC(=O)C12CC3CC(CC(Cl)(C3)C1)C2)c1c(N)n(Cc2ccccc2)c(=O)[nH]c1=O,1,nt,5,-20,3,1,nt,nt
Nc1ccccc1C(=O)NNC1=C(C(=O)C(F)(F)F)CCC1,-6,+,-1,4,18,1,i,2
Cc1ccc(NC(=O)COC(=O)Cn2cnc3c2c(=O)n(C)c(=O)n3C)cc1F,0,i,-5,9,-2,1,nt,nt
CCCC1=[N+](CC(=O)c2ccccc2)CCn2c(C)ccc21,2,+,1,-5,-20,4,i,0
CC(C)(C)N(Cc1ccccc1)C(=O)CSc1nc2ccccc2c(=O)[nH]1,3,i,-20,-2,31,-2,nt,nt
O=C(Nc1cccc(S(=O)(=O)N2CCCCCC2)c1)c1cncc(Br)c1,-3,i,2,-18,0,-1,i,0
C[C@H](CO)N1C[C@H](C)[C@@H](CN(C)C(=O)NC2CCCCC2)Oc2c(NC(=O)Cc3ccccc3)cccc2C1=O,1,i,2,5,-2,-9,nt,nt
COc1cc(NC(=O)c2cccc3c(-c4cnn(C)c4)coc23)cc(OC)c1OC,nt,+,nt,-4,64*,6,i,26*
O=C(Cn1cccc1C(=O)c1ccccc1)NCc1cccs1,1,i,10,1,-1,1,i,0
O=C(/C=C/c1ccc([N+](=O)[O-])cc1)Nc1cccnc1,0,i,4,-2,-22,-1,nt,nt
COc1ccc2c(c1OC)C(=O)N(c1ccc3c(c1)CCC3)C2=O,2,i,14,4,-2,-4,i,0
COc1ccc([N+](=O)[O-])cc1NCC(=O)Nc1cccc(S(=O)(=O)N2CCCC2)c1,2,i,1,-15,4,7,nt,nt
C#CC[N+](C)(C)CCCCCCCC,1,i,-22,7,0,-4,i,0
O=c1[nH]c(SCc2ccccc2)nc2c1sc1ccccc12,0,+,-5,-2,6,2,i,0
Cc1nc(SC(C)C(=O)NCC2CCCO2)c2cc(-c3ccccc3)sc2n1 (stereo unspecified),-5,+,2,-7,-4,-4,i,39*
COc1ccc(CN(C)c2ccc(S(=O)(=O)N3CCN(C)CC3)cc2[N+](=O)[O-])cc1OC,3,i,-3,6,-27,3,i,1
COC(=O)NNC(=O)COc1ccc2ccccc2c1Br,2,i,5,-3,-2,-7,i,1
O=C(c1ccco1)N1CC2(CC(c3ccc(Cl)cc3)=NO2)CN1Cc1ccc(Br)cc1 (stereo unspecified),-3,i,nt,1,-6,-2,i,0
CCCCc1c(CCC)c(=N)c2ccccc2n1C,-2,i,1,-1,-11,1,i,0
O=C(NCc1cccnc1)C(C(=O)c1ccc(F)cc1)n1ccccc1=O (stereo unspecified),1,i,-4,4,3,7,nt,nt
NC(=O)c1cc([N+](=O)[O-])ccc1NCc1cccnc1,1,i,2,0,5,5,nt,nt

# From PubChem
